Measured values reported in the supplement of paper PMC10849652.
Of roughly 8,800 targets only a part is listed; those with a hit were picked by preference. About 0.5% of all pairs of compound and target were hits.

compound: COc1cc2ncnc(Nc3ccc(F)c(Cl)c3)c2cc1OCCCN1CCOCC1 [gefitinib]; experiment: log2 fold change, soluble protein after heating vs DMSO (PISA); higher = thermal stabilisation; K562 lysate, 10 uM; active = over 0.2 and 3.5 SD of the protein, either way, in both replicates (recomputed)
In short: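 K562 pellets were dounce-homogenised in PBS pH 7.4 containing 1 mM MgCl2, and the crude extract, at 1 mg/mL protein, was exposed to 10 μM compound for 30 min. Aliquots were heated for 3 min across 48°C-58°C, pooled, brought to 0.5% NP-40 at 4°C and spun at 21,000xg for 90 min, with the supernatant taken as soluble protein. TMTpro 16plex LC-MS/MS with equalised channel sums quantified that protein. Values are log-two fold changes in thermal stability relative to solvent controls, taken from duplicates.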

Sequence of UniProt Q96S55 (Q96S55 whole entry, looked up): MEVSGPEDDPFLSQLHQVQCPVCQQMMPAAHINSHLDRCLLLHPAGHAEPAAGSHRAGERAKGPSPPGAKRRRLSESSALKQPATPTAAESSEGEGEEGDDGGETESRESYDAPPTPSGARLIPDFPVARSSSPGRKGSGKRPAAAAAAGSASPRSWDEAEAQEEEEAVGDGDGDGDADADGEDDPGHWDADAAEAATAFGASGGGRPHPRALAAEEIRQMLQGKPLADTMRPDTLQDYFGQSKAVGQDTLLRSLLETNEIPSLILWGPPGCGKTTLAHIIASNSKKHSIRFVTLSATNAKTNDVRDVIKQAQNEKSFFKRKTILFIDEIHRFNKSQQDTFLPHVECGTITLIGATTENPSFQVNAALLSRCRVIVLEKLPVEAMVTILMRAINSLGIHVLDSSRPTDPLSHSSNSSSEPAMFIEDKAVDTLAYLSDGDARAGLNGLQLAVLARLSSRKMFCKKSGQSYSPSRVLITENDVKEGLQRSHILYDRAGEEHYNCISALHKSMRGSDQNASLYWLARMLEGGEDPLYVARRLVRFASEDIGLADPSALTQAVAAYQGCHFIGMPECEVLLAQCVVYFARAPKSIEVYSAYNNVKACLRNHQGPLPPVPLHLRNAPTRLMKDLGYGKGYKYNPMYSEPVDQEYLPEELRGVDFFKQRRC
Sequence of UniProt Q9P253 (Q9P253 whole entry, looked up): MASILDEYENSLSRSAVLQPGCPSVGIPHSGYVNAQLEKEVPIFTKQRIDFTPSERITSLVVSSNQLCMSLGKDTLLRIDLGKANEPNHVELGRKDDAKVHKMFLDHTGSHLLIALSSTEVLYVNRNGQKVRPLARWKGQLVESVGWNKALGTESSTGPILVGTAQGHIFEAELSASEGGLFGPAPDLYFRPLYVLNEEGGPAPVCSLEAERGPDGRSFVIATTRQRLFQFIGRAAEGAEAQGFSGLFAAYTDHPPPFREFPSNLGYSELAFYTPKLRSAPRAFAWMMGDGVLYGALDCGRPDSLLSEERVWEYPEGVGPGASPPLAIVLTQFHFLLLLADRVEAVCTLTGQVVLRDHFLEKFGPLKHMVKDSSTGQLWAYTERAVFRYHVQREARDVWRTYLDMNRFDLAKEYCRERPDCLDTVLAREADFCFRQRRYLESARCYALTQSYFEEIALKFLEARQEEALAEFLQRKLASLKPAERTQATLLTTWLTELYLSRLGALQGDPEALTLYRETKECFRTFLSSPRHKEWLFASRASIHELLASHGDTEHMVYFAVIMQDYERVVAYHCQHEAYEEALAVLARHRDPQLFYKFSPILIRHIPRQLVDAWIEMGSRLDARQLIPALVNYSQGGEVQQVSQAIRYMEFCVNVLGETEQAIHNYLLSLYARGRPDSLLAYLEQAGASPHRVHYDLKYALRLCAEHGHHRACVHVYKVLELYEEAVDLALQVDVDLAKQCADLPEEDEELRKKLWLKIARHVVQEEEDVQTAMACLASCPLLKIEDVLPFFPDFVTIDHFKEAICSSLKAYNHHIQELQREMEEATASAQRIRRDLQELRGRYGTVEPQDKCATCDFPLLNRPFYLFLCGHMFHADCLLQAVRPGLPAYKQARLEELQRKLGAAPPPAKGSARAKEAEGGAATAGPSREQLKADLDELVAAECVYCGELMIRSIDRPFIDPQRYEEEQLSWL
Sequence of UniProt Q9BZI7 (Q9BZI7 whole entry, looked up): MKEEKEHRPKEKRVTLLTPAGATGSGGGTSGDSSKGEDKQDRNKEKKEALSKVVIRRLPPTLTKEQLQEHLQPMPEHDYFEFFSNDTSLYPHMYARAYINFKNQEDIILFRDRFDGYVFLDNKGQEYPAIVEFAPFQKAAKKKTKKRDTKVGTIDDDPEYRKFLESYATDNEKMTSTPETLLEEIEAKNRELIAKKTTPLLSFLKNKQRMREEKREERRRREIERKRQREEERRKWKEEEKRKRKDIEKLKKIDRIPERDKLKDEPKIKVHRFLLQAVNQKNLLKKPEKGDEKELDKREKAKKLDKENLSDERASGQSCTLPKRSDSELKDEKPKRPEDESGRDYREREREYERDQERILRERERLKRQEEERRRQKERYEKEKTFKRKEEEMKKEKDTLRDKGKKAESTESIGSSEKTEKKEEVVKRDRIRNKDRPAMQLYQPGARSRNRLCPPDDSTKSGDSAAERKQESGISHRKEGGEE
Sequence of UniProt Q96K21 (Q96K21 whole entry, looked up): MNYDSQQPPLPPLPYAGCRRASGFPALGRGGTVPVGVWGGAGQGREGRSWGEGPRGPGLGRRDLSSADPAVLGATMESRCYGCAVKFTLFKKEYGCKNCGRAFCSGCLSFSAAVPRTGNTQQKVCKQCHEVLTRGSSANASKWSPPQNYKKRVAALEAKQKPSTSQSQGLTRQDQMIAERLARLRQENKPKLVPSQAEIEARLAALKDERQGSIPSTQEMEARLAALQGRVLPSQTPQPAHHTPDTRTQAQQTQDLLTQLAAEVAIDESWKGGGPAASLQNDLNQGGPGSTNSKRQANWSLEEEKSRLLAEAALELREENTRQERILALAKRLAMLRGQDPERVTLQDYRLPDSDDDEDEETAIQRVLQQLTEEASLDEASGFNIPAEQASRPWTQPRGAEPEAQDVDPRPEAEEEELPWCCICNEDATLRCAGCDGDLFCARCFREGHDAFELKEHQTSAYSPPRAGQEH
Sequence of UniProt Q86UV5 (Q86UV5 whole entry, looked up): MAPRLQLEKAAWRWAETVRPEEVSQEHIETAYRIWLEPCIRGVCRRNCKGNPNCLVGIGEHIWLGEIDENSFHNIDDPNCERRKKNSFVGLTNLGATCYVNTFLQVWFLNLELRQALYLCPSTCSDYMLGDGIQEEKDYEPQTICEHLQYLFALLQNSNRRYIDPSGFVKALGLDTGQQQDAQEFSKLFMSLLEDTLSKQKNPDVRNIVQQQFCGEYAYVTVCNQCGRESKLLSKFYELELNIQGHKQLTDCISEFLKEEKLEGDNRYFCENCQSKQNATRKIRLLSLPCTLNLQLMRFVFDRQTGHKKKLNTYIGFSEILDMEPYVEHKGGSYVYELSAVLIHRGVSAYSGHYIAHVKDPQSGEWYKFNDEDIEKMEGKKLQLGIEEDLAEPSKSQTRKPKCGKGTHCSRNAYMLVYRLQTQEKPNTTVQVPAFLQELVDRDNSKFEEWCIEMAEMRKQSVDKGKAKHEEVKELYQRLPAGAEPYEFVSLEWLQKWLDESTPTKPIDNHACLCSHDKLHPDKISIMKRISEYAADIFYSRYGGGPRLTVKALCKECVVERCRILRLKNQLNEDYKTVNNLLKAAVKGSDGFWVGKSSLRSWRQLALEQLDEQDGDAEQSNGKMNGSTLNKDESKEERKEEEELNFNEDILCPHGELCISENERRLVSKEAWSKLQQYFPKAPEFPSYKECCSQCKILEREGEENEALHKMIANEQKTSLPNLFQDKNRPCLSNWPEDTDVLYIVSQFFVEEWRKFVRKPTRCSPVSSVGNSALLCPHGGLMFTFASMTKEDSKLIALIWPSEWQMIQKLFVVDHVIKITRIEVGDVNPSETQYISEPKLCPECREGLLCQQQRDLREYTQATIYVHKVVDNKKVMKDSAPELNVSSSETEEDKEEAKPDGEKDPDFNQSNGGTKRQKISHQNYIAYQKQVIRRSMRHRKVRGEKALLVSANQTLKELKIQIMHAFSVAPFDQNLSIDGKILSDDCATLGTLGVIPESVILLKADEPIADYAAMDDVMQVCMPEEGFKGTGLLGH
Sequence of UniProt Q14694 (Q14694 whole entry, looked up): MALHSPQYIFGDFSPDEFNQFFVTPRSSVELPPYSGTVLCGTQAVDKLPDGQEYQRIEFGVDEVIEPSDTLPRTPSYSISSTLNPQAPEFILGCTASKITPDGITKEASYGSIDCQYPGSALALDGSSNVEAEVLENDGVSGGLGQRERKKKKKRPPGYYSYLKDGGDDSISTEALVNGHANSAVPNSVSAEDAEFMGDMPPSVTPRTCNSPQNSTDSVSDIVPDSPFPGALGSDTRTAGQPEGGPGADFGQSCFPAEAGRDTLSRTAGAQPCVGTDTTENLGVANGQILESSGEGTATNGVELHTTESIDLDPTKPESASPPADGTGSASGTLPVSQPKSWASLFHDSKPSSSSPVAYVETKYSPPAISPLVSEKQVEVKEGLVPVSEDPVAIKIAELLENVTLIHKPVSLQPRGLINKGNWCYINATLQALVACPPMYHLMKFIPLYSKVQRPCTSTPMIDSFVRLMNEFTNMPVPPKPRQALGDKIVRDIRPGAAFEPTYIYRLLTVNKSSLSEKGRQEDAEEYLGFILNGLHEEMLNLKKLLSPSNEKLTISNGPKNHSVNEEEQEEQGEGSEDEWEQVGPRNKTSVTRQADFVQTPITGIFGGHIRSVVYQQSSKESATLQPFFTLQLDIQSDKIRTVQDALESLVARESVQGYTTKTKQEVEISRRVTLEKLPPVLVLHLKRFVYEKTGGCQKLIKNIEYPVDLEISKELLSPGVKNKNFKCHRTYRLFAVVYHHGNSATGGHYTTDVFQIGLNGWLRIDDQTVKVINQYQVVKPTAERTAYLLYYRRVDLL
Sequence of UniProt Q86WB0 (Q86WB0 whole entry, looked up): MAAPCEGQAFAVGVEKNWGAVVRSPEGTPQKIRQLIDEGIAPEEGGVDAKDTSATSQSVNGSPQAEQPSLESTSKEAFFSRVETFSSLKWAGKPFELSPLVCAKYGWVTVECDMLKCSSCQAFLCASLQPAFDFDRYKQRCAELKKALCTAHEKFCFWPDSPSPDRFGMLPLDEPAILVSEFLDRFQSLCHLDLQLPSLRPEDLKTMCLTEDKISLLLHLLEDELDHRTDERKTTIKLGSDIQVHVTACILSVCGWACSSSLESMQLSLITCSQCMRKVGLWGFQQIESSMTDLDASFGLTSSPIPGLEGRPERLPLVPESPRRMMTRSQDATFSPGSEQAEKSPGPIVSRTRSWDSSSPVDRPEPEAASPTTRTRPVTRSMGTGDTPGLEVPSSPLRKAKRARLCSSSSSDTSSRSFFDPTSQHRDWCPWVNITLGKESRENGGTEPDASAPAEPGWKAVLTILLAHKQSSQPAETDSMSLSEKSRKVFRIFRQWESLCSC

log2 fold change, inactive:
UPF3B (UniProt Q9BZI7) -0.038, YWHAQ (UniProt P27348) -0.06, ZNF609 (UniProt O15014) -0.002, WRB (UniProt O00258) 0.061, VPS72 (UniProt Q15906) -0.108, YTHDC2 (UniProt Q9H6S0) -0.004, WDR77 (UniProt Q9BQA1) -0.003, ZC3HC1 (UniProt Q86WB0) 0.024, ZNF217 (UniProt O75362) -0.013, USP10 isoform 2 (UniProt Q14694) -0.018, ZMYM4 (UniProt Q5VZL5) 0.047, USP16 (UniProt Q9Y5T5) -0.013, VPS54 (UniProt Q9P1Q0) 0.089, ZDHHC18 (UniProt Q9NUE0) -0.069, YRDC (UniProt Q86U90) -0.001, WRNIP1 (UniProt Q96S55) 0.033, ZMYM2 (UniProt Q9UBW7) 0.06, YDJC (UniProt A8MPS7) -0.02, ZFYVE19 (UniProt Q96K21) 0.019, WDR7 (UniProt Q9Y4E6) -0.025, WDR91 (UniProt A4D1P6) -0.004, ZNHIT6 (UniProt Q9NWK9) 0.008, UTP18 (UniProt Q9Y5J1) -0.046, USE1 (UniProt Q9NZ43) -0.026, XPO5 (UniProt Q9HAV4) 0.013, ZC3H13 (UniProt Q5T200) -0.077, VPS18 (UniProt Q9P253) 0.006, USP48 (UniProt Q86UV5) -0.069, UTP3 (UniProt Q9NQZ2) -0.017, WAC (UniProt Q9BTA9) 0.009, VASP (UniProt P50552) 0.019
